According to PubChem BioAssay (NCATS):
Inconclusive results are not listed. A number with no mark means an inactive call. Calls of active or inactive are those of the source. The call rests on the fitted dose curve; in most records, active means well fitted cell-killing curve with a large enough effect in the repeat runs; inconclusive means weak or mixed curves, or effect the other way; inactive means flat fitted curve, though single readings scatter. Peptide text beside a SMILES is read from it.

assay: qHTS assay for small molecule antagonists of the retinoid-related orphan receptor gamma (ROR-gamma) signaling pathway - cell viability counter screen (AID 720652); details: RORgamma reporter cell line viability counter screen; series mostly up to 92.2 µM; activity change, negative = cytotoxicity: at the top concentration;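 further: compound exposure lasted 16 hr before ATP read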
Source text: National Center for Advancing Translational Sciences [NCATS]
NIH Chemical Genomics Center [NCGC]
National Institutes of Environmental Health Sciences [NIEHS]
National Toxicology Program [NTP]
Nuclear steroid hormone receptors are involved in many biological processes including inflammatory responses, cell proliferation, and apoptosis. Environmental factors or compounds disrupting these nuclear receptor pathways and gene expression may promote susceptibility to immunotoxicants and autoimmune diseases. One important group of these expression factors are the retinoid-related orphan receptors. To assess compounds that may interfere with the retinoid-related orphan receptor gamma (ROR-gamma) transcription factor, a cell-based luciferase assay was used.
The CHO cell-based assay utilizes a TET-inducible ROR expression factor and ROR response element-LUC reporter gene. Reporter activity was induced using doxycycline and measured after 16hr incubation. Luminescence was read using Viewlux (PerkinElmer), where a decrease in reporter activity would show a decrease in luminescence. The cytotoxicity of the compounds against ROR response-Luc reporter gene cell line was quantified by measuring the intracellular ATP content.
1,000 cells in 4 uL/well were dispensed into white wall/solid bottom 1536-well plates using a Multidrop Combi (Thermo Scientific) dispenser. Following incubation at 37 C and 5% CO2 for 5 hr, 23 nL compound or DMSO vehicle were transferred by a pin tool, then the plates were treated with 1 ul doxycycline to induce reporter gene activity. After 16 hr incubation at 37 C and 5% CO2, 5 uL/well of CellTiter-Glo reagent (Promega) was then added to each plate using a Flying Reagent Dispenser and incubated at room temperature for 30 min. The luminescence intensity was quantified on a ViewLux plate reader (PerkinElmer).
On the % scale 0 is the no-effect control and ±100 the full control effect.

Q: For COC(=O)[C@H](Cc1ccccc1)NC(=O)[C@@H](N)CC(=O)O (H-Asp-Phe-OMe), which “activity change, negative = cytotoxicity” value is on record?
A: Its value is 3.41%.

Q: With Cc1ccc(C)c(OCCCC(C)(C)C(=O)O)c1 as the compound, how does the “activity change, negative = cytotoxicity” value read?
A: Its value is 8.78%.

Q: With CS(=O)(=O)OCCCCOS(C)(=O)=O as the compound, how does the outcome read?
A: Its outcome is “inactive”.

Q: Which “activity change, negative = cytotoxicity” value does the source give for c1ccc2[nH]c(-c3cscn3)nc2c1 here?
A: The value was -18.1%.

Q: Which “activity change, negative = cytotoxicity” value does the source give for CCc1nc(N)nc(N)c1-c1ccc(Cl)cc1 here?
A: Its value is -3.79%.

Q: For CC(=O)Nc1ccc(O)cc1, which “activity change, negative = cytotoxicity” value is on record?
A: The value was 3.82%.

Q: Which “activity change, negative = cytotoxicity” value does the source give for NS(=O)(=O)c1cc(C(=O)O)c(NCc2ccco2)cc1Cl here?
A: The value was -4.74%.

Q: Which “activity change, negative = cytotoxicity” value does the source give for Cc1cc(O)c2c(c1)C(=O)c1cc(O)cc(O)c1C2=O here?
A: The value was 0.0132%.

Q: With CCCc1cc(=O)[nH]c(=S)[nH]1 as the compound, how does the “activity change, negative = cytotoxicity” value read?
A: The value was 6.96%.

Q: For Nc1ccc(S(N)(=O)=O)cc1, which “activity change, negative = cytotoxicity” value is on record?
A: The value was -1.46%.
